Test results published in the supplement of paper PMC7801607.

What was measured:
[1] = test system: CHO; experiment: % viability of CHO cells (MTT); higher = less toxic; details: 48 h
In short: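 Viability was given as a percentage of untreated cells and measured colorimetrically by the tetrazolium (MTT) assay. Before this, CHO cells at 10^6 cells/well in 200 µL attached overnight, then received fresh medium containing compound at 2 or 20 µM for 48 h.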

[2] = test system: HepG2-A16-CD81; experiment: % inhibition of HepG2 viability (CellTiter-Glo); higher = more toxic; details: 5 µM;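 also: HepG2-A16-CD81 hepatoma cells plated as in the liver-stage assay but without sporozoites, with DMSO wells as negative and 25 µM puromycin as positive control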
[3] = test system: Plasmodium falciparum NF54 stage IV/V gametocytes; experiment: % inhibition of gametocyte viability (PrestoBlue); higher = more inhibition; details: 48 h
In short: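 Values are percent inhibition of gametocyte viability, normalised to vehicle and kill controls in a single run. Stage IV/V NF54 gametocytes (2% gametocytaemia, 5% haematocrit, 100 µL/well) were held with compound at 1 or 5 µM for 48 h at 37 °C, stationary and hypoxic. Viability was read as 612 nm fluorescence on 70 µL of supernatant after a 2 h incubation with 10 µL PrestoBlue.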

[4] = test system: Plasmodium falciparum NF54 asexual blood stage; experiment: % inhibition of asexual blood stage proliferation (pLDH); higher = more inhibition; details: 72 h
In short: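 Using 96-well plates, the screen was run twice on separate occasions with Plasmodium falciparum NF54 ring-stage cultures at 1% haematocrit and 2% parasitaemia. Each culture was exposed to compound at 2 or 20 µM for 72 h at 37 °C under a gas mix of 4% CO2, 3% O2 and 93% N2. After incubation, the parasite lactate dehydrogenase assay was read colorimetrically at 620 nm. From this readout, percent inhibition of asexual proliferation was derived against control wells.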

[5] = test system: Plasmodium falciparum NF54 stage IV/V gametocytes; experiment: % inhibition of gametocyte viability (ATP bioluminescence); higher = more inhibition; details: 24 h
In short: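 Viability of stage IV/V NF54 gametocytes is given as percent inhibition, normalised to control wells in a single run. Gametocytes enriched on density gradients were seeded at 30,000 per well in 96-well plates with compound at 1 or 5 µM and held at 37 °C for 24 h. ATP was then read with the Promega BacTiter Glo bioluminescence system.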

[6] = test system: Plasmodium falciparum NF54 stage IV/V gametocytes; experiment: % inhibition of gametocyte viability (luciferase reporter); higher = more inhibition; details: 48 h
In short: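 Stage IV/V gametocytes of the NF54-Pfs16-GFP-Luc line (2% gametocytaemia, 2% haematocrit) were exposed to compound at 1 or 5 µM. Incubation was 48 h at 37 °C, stationary and hypoxic. Luminescence was read on 30 µL lysate plus 30 µL Promega luciferin substrate on a GloMax-Multi+ reader with 10 s integration. Percent inhibition was normalised to DMSO and kill controls from a single run.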

| Structure (SMILES) | % viability of CHO cells ([1]; 2 µM) [%] | % viability of CHO cells ([1]; 20 µM) [%] | % inhibition of HepG2 viability [2] [%] | % inhibition of gametocyte viability ([3]; 1 µM) [%] | % inhibition of gametocyte viability ([3]; 5 µM) [%] | % inhibition of asexual blood stage proliferation ([4]; 2 µM) [%] | % inhibition of asexual blood stage proliferation ([4]; 20 µM) [%] | % inhibition of gametocyte viability ([5]; 1 µM) [%] | % inhibition of gametocyte viability ([5]; 5 µM) [%] | % inhibition of gametocyte viability ([6]; 1 µM) [%] | % inhibition of gametocyte viability ([6]; 5 µM) [%] |
| --- | --- | --- | --- | --- | --- | --- | --- | --- | --- | --- | --- |
| NCCCc1ccccc1C(=O)Nc1ncc([N+](=O)O)s1 | 104 | 62.7 | 0.282 | 32.9 | 23.9 | -16.4 | -1.52 | 0.0401 | < 0 | < 0 | < 0 |
| CCN(CC)S(=O)(=O)c1ccc(Cl)c(C(=O)Nc2sc3c(c2C#N)CCCC3)c1 | 100 | 109 | 20.9 | < 0 | < 0 | 0.194 | 18.9 | < 0 | < 0 | < 0 | 9.16 |
| OC1O[C@H](CSc2ccc(F)cc2)[C@@H](O)[C@H]1O (some centres not stated) | 84.4 | -2.31 | -4.06 | < 0 | 18.7 | 91.2 | 90.9 | < 0 | < 0 | < 0 | 0.415 |
| FC(F)(F)c1cc(C(F)(F)F)c2ccc3nc(-c4nnco4)cn3c2n1 | 93.3 | 124 | 8.21 | 17.1 | 21.3 | 19.6 | 26.8 | < 0 | < 0 | 1.44 | 18 |
| Cc1[nH]c2ccccc2c1CCNCc1ccc(/C=C/C(=O)NO)cc1 | 76.4 | 37.9 | 54.5 | 19.9 | 34.4 | 62.2 | 79.9 | < 0 | < 0 | 31.8 | 3.05 |
| CC1=C(/C=C/C(C)=C/C=C/C(C)=C/C(=O)Nc2ccc(O)cc2)C(C)(C)CCC1 | 118 | 102 | 4.42 | < 0 | < 0 | 33.3 | 90 | < 0 | < 0 | < 0 | < 0 |
| O=C(Nc1nnc(-c2ccccc2)o1)c1ccc(F)cc1 | 88.3 | 114 | 8.93 | 8.12 | < 0 | 52.8 | 61.2 | < 0 | < 0 | < 0 | < 0 |
| CC(C)(C)c1ccc(C(=O)NC(=O)N2CCCc3ccccc32)cc1 | 94.6 | 101 | -0.159 | < 0 | < 0 | -6.14 | -5.88 | < 0 | < 0 | < 0 | < 0 |
| O=C(O)C[C@H]1CC[C@H](c2ccc(-c3ccc(Nc4ccc(C(F)(F)F)nc4)cn3)cc2)CC1 | 115 | 77.1 | 4.22 | 24.3 | 3.88 | 24.2 | 39.5 | 7.64 | 6.34 | < 0 | < 0 |
| COC1CC2CCC(C)C(O)(O2)C(=O)C(=O)N2CCCCC2C(=O)OC(C(C)CC2CCC(OCCO)C(OC)C2)CC(=O)C(C)/C=C(\C)C(O)C(OC)C(=O)C(C)CC(C)/C=C/C=C/C=C/1C (configuration not stated) | 92.8 | 106 | 1.51 | < 0 | 4.18 | 26.6 | 90.3 | 2.16 | 37.2 | 15 | 4.08 |
| N#Cc1c(F)c(Cl)c(NCc2ccccc2)c(C#N)c1F | 102 | -2.81 | 2.78 | 20.8 | 49.5 | 56.1 | 95.3 | < 0 | 20.5 | 2.47 | 52.5 |
| COc1ccc(COc2cc3oc(=O)c4cc(C(C)O)ccc4c3cc2OC)cc1 (configuration not stated) | 81.5 | 74.4 | 6.8 | 11 | 11.6 | 35.7 | 80.4 | 6.77 | < 0 | < 0 | < 0 |
| CCCC(=O)OCCc1ccccc1 | 114 | 99.3 | 0.113 | 10.7 | 4.24 | 8.06 | 16.5 | < 0 | < 0 | < 0 | 0.854 |
| CNc1nc(=O)[nH]cc1F | 95.1 | 98.5 | -2.31 | < 0 | 8.84 | -10.3 | -14.1 | < 0 | < 0 | < 0 | < 0 |
| O=C(O)CSc1cc(NS(=O)(=O)c2cccc3cccnc23)c2ccccc2c1O | 95.5 | 80.9 | 2.37 | < 0 | 29.3 | 70.5 | 81 | 0.374 | < 0 | < 0 | < 0 |
| O=C(CP(=O)(O)O)NCCc1cccc(Oc2ccccc2)c1 | 108 | 84.2 | 0.91 | 16.8 | 19.8 | 30.7 | 29.5 | 2.33 | < 0 | < 0 | < 0 |
| O=c1nc(N2CCN(CC3CCCCC3)CC2)sc2c([N+](=O)[O-])cc(C(F)(F)F)cc12 | 95.8 | 112 | 7.83 | < 0 | 4.32 | 37 | 107 | < 0 | < 0 | 8.82 | < 0 |
| CCCC1(C2CC2)c2cc(Cl)ccc2NC(=O)N1C (configuration not stated) | 60.2 | 59.9 | 1.91 | < 0 | 6.87 | 18 | 53.6 | < 0 | < 0 | 0.472 | < 0 |
| Oc1cc(-c2cccc3ccccc23)[nH]n1 | 109 | 68.8 | 2.56 | 4.17 | 26.7 | 3.8 | -4.8 | < 0 | < 0 | < 0 | < 0 |
| CSc1ccc2c(c1)C(N1CCN(C)CC1)Cc1ccccc1S2 (configuration not stated) | 90.7 | 137 | -7.96 | < 0 | < 0 | 26.2 | 73.7 | 20.9 | 44.2 | 1.22 | 4.12 |
| CC(N)C12CC3CC(CC(C3)C1)C2 (configuration not stated) | 115 | 102 | -6.21 | 4.36 | 25 | 15.8 | 20.4 | 7.67 | 2.98 | < 0 | 3.24 |
| Cc1cc(-c2ccccc2)c(C(=O)C(=O)Nc2ccc(N3CCN(c4ncc(F)cn4)CC3)cc2)n1C | 90.7 | 72.7 | 10.6 | < 0 | < 0 | 2.18 | 63.9 | 5.9 | 5.39 | < 0 | < 0 |
